Measured values: PubChem BioAssay (Tox21)
Inconclusive results are not listed. The source made the active and inactive calls. Unless noted, calls follow the shape of the dose curve; as a rule, active = well fitted curve in the direction sought with a large enough effect in the repeat runs; inconclusive = weak or mixed curves; inactive = no such curve, though single readings can be large; an effect the other way counts as inactive or inconclusive.

Experiments:
[1] = qHTS assay for small molecules that induce genotoxicity in human embryonic kidney cells expressing luciferase-tagged ATAD5 (AID 651632); also: nearly all actives have a fitted effect of over 15% in size
Method in brief: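 Genotoxicity read-out via ATAD5-luciferase: HEK293T cells, 16 hr compound incubation at 37C, Amplite detection.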

[2] = qHTS assay for small molecule agonists of the p53 signaling pathway - cell viability (AID 651633; calls by dose curve;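 also: p53RE-bla HCT reporter cells with a stable beta-lactamase p53 reporter; series mostly up to about 83 µM; nearly all actives have a fitted effect of over 30% in size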)
Method in brief: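 Viability counter-read: CellTiter-Glo luminescence (30 min, room temperature) in the same p53RE-bla plates. These plates had been exposed to compounds for 16 h at 37 C.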

[3] = qHTS assay for small molecules that induce genotoxicity in human embryonic kidney cells expressing luciferase-tagged ATAD5 - cell viability (AID 651634; calls by dose curve; also: nearly all actives have a fitted effect of over 25% in size)
Method in brief: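 Live-cell protease activity (CellTiter-Fluor, fluorescence) indicates viability. HEK293T cells with luciferase-tagged ATAD5; 15.5 hr compound treatment at 37C.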

[4] = qHTS assay for small molecule disruptors of the mitochondrial membrane potential - cell viability (AID 720634; calls by dose curve;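 also: human HepG2 liver cancer cells; series mostly up to about 83 µM; nearly all actives have a fitted effect of over 20% in size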)
Method in brief: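 Human hepatoma HepG2 cells were treated for 1 hr with test chemicals, then given m-MPI dye and CellTiter-Glo. Cell viability reflects luminescence proportional to cellular ATP.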

[5] = qHTS assay to test for compound auto fluorescence at 590 nm (red) in HepG2 cells (AID 720674)
Method in brief: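 We screened compounds on adherent HepG2 cells, incubating them for an hour at 37 C in 5% CO2 before reading emission at 590 nm under 540 nm excitation; values reflect equivalence to Rose Bengal sodium fluorescence.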

[6] = qHTS assay to test for compound auto fluorescence at 535 nm (green) in HepG2 cells (AID 720675)
[7] = qHTS assay to test for compound auto fluorescence at 460 nm (blue) in HEK293 cells (AID 720678)
Method in brief: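 Cells were seeded and left to adhere for 4-5 hr at 37C. Compounds were then pin-transferred. After an overnight incubation at 37C under 5% CO2, intrinsic fluorescence at 405/460 nm was measured and referenced to triamterene.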

[8] = qHTS assay to test for compound auto fluorescence at 590 nm (red) in HEK293 cells (AID 720679)
Method in brief: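 Each well held 2,000 HEK293 cells in medium containing 10% dialyzed FBS. Following 4-5 hr attachment at 37C, 23 nL test compound or DMSO was added; plates sat overnight, and red fluorescence (540/590nm) was recorded.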

[9] = qHTS assay to test for compound auto fluorescence at 535 nm (green) in HEK293 cells (AID 720680)
[10] = qHTS assay to test for compound auto fluorescence at 460 nm (blue) in HEK293 cell free culture (AID 720681)
Method in brief: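 Blue fluorescence (Ex 405/Em 460 nm, triamterene-equivalent) was read immediately after pin transfer of compound or DMSO into medium (DMEM, 10% FBS) without cells.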

[11] = qHTS assay to test for compound auto fluorescence at 535 nm (green) in HEK293 cell free culture (AID 720682)
Method in brief: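 Using fluorescein as calibrant, autofluorescence was quantified at 485/535 nm in cell-free DMEM containing 10% FBS after pintool addition of compound or vehicle.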

[12] = qHTS assay to test for compound auto fluorescence at 590 nm (red) in HEK293 cell free culture (AID 720683)
Method in brief: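 Red-channel autofluorescence of compounds in culture medium (DMEM, 10% FBS), no cells, measured at 540/590 nm. Rose Bengal sodium is the reference fluorophore for equivalence.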

[13] = qHTS assay to test for compound auto fluorescence at 590 nm (red) in HepG2 cell free culture (AID 720684)
Method in brief: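 Plate contents were MEM with 10% FBS plus test compound or DMSO, no cells. Fluorescence was recorded with 540 nm excitation and 590 nm emission.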

[14] = qHTS assay to test for compound auto fluorescence at 460 nm (blue) in HepG2 cell free culture (AID 720685)
Method in brief: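 Compound (23 nL) or DMSO pinned into cell-free MEM with 10% FBS; blue fluorescence read at 405/460 nm excitation/emission, expressed as auto-fluorescence equivalency to triamterene.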

[15] = qHTS assay to test for compound auto fluorescence at 535 nm (green) in HepG2 cell free culture (AID 720686)
[16] = qHTS assay to test for compound auto fluorescence at 460 nm (blue) in HepG2 cells (AID 720687)
Method in brief: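 Blue-channel autofluorescence (Ex/Em 405/460 nm, triamterene-equivalent) was measured after 1 hr compound exposure at 37 C, 5% CO2. Cells were HepG2, plated overnight at 37 C in MEM plus 10% FBS.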

[17] = target: Glucocorticoid receptor (Homo sapiens) (UniProt P04150); assay: qHTS assay to identify small molecule agonists of the glucocorticoid receptor (GR) signaling pathway (AID 720691; active = well fitted activation curve with a large enough effect in the signal ratio in the repeat runs, not every such curve was filed as active; the % refers to the signal ratio)
Method in brief: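 Beta-lactamase reporter activity, read as fluorescence intensity, was measured in GR-bla HeLa cells exposed to compounds for 18 h at 37 C and then loaded with LiveBLAzer B/G FRET substrate for 2 h at room temperature.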

[18] = target: Glucocorticoid receptor (Homo sapiens) (UniProt P04150); assay: qHTS assay to identify small molecule antagonists of the glucocorticoid receptor (GR) signaling pathway (AID 720692; active = well fitted inhibition curve with a large enough effect in the signal ratio in the repeat runs, not every such curve was filed as active; the % refers to the signal ratio)
Method in brief: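 Fluorescence from cleaved LiveBLAzer B/G FRET substrate reports GRE-driven beta-lactamase in HeLa cells; compounds are tested against 5 nM dexamethasone (final) over 18 h at 37 C, substrate incubation 2 h at room temperature.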

[19] = qHTS assay for small molecule disruptors of the mitochondrial membrane potential (AID 720635)
Method in brief: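 Mitochondrial membrane potential tracked with Mito-MPS dye, red aggregates (ex 540/em 590 nm) against green monomers (ex 490/em 535 nm). Compound treatment 1 hr at 37C, dye 30 min in HepG2.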

Measured: Potency

Sequence of Glucocorticoid receptor (Homo sapiens) (P04150 whole entry, looked up): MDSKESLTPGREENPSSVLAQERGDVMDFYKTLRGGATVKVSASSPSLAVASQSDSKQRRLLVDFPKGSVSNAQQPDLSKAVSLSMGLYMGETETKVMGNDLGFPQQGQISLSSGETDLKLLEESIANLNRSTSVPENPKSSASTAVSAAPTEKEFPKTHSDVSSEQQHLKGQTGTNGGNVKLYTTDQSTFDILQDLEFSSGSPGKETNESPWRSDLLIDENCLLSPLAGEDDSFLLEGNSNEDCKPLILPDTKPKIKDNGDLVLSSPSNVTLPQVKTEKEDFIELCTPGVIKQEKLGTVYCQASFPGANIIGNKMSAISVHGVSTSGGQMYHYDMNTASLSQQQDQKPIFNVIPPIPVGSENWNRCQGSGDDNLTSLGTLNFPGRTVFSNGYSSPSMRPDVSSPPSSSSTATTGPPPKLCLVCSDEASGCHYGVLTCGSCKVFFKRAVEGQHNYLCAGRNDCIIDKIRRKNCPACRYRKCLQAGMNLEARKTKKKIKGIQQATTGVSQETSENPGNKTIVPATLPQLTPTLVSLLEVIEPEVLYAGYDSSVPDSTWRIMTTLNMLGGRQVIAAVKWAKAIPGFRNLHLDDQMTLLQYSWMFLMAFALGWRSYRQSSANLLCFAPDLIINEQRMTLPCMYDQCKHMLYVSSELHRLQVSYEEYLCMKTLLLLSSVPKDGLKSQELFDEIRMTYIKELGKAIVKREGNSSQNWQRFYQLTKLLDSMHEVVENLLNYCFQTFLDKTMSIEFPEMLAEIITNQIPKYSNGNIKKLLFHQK

Cc1ccc(N(CC2=NCCN2)c2cccc(O)c2)cc1
not listed: [19]
inactive: all other assays above

CCCCCCCCCCCC(=O)OCC(O)CO (stereo unspecified)
not listed: [13] | [17] | [18] | [19]
inactive: all other assays above

CC(C)c1ccc(C(=O)N=C(N)N)cc1S(C)(=O)=O
not listed: [3] | [6] | [10]
inactive: all other assays above

O=C(O)CO
not listed: [17] | [18] | [19]
inactive: all other assays above

CCCCCCCCCCCCCCCC(=O)OCC
not listed: [13] | [19]
inactive: all other assays above

CC1CCC(C(C)CS)CC1S (stereo unspecified)
not listed: [2] | [3] | [4] | [18]
inactive: all other assays above

COc1cc(OC)c2ccc(=O)oc2c1
not listed: [2] | [7] | [10] | [14] | [16] | [17] | [18] | [19]
inactive: all other assays above

CSCC[C@H](NC(=O)[C@H](Cc1c[nH]c2ccccc12)NC(=O)CCNC(=O)OC(C)(C)C)C(=O)N[C@@H](CC(=O)O)C(=O)N[C@@H](Cc1ccccc1)C(N)=O
not listed: [2] | [6] | [10]
inactive: all other assays above

CN1CCCN(C(c2ccccc2)c2ccc(Cl)cc2)CC1 (stereo unspecified)
not listed: [2] | [18] | [19]
inactive: all other assays above

Cc1ccc2c(c1)CCCN2
not listed: [2] | [3] | [10]
inactive: all other assays above
